Assay results as given in the antibiotic and cytotoxicity screens of Wong et al. (2023).
In all, about 39,000 compounds went through this assay and about 3,300 (8.5%) were called active. This excerpt belongs to a sample that is enriched for actives.

system: HepG2; assay: cytotoxicity call (relative viability < 0.9); settings: 10 µM

| SMILES | cytotoxicity call |
| --- | --- |
| C[C@H](CO)N1C[C@H](C)[C@H](CN(C)C(=O)Nc2ccc3c(c2)OCO3)Oc2ccc(NC(=O)Nc3ccc(C(F)(F)F)cc3)cc2CC1=O | inactive |
| Cc1cc(C(=O)Nc2cccc3c2O[C@@H](CN(C)Cc2ccc4c(c2)OCO4)[C@@H](C)CN([C@@H](C)CO)C3=O)n(C)n1 | inactive |
| CCCCCCc1ccc(O)cc1O.Nc1c2ccccc2nc2ccccc12 | active |
| C[C@@H]1CN([C@@H](C)CO)C(=O)c2ccccc2-c2ccccc2CO[C@@H]1CN(C)S(=O)(=O)c1cn(C)cn1 | inactive |
| C[C@H](CO)N1C[C@H](C)[C@@H](CN(C)Cc2ccccc2)Oc2c(NC(=O)c3cnccn3)cccc2C1=O | inactive |
| C#CC1(O)CCC2C3CCc4cc(OC)ccc4C3CCC21C (stereo not drawn) | active |
| C[C@@H]1CN([C@@H](C)CO)S(=O)(=O)c2ccc(-c3ccc(F)cc3)cc2O[C@H]1CN(C)S(C)(=O)=O | inactive |
| O=C1CN(c2ccccc2)C=NN1 | inactive |
| COc1ccc(CN(C)C[C@H]2OCCCC[C@H](C)Oc3ccc(NC(=O)Nc4ccc(OC)cc4)cc3C(=O)N([C@H](C)CO)C[C@@H]2C)cc1 | active |
| C[C@@H]1CN([C@@H](C)CO)C(=O)c2cc(NS(=O)(=O)c3ccc(Cl)cc3)ccc2O[C@H]1CN(C)Cc1ccc(Cl)c(Cl)c1 | active |
| C[C@H]1CN([C@@H](C)CO)C(=O)c2cccc(NC(=O)Nc3ccccc3)c2O[C@@H]1CN(C)Cc1ccc(C(=O)Nc2ccccc2N)cc1 | inactive |
| C[N+]1(C)C[C@@H](O)C[C@H]1C(=O)O | inactive |
| CNC(=O)N1CCN(Cc2cnn(C)c2)C[C@]2(CCCC(=O)N2)C1 | inactive |
| COc1ccc(S(=O)(=O)N2C[C@@H](O)COC[C@@H]3O[C@H](CC(=O)NCCCN(C)C)CC[C@H]32)cc1 | inactive |
| C[C@@H]1CCCCO[C@H](CN(C)Cc2ccc(C(F)(F)F)cc2)[C@H](C)CN([C@@H](C)CO)C(=O)c2cc(NC(=O)CCC(F)(F)F)ccc2O1 | active |
| C[C@@H]1CCCCO[C@@H](CN(C)Cc2ccc(Cl)c(Cl)c2)[C@H](C)CN([C@H](C)CO)C(=O)c2cc(NC(=O)NC3CCCCC3)ccc2O1 | inactive |
| COc1ccc(NC(=O)Nc2ccc3c(c2)C(=O)N([C@H](C)CO)C[C@@H](C)[C@@H](CN(C)CC2CCCCC2)OCCCC[C@@H](C)O3)cc1 | active |
| Cc1ccccc1S(=O)(=O)N1C[C@H](O)COC[C@H]2O[C@@H](CC(=O)N3CCC(Cc4ccccc4)CC3)CC[C@@H]21 | active |
| COc1ccc(CNC(=O)C[C@H]2C[C@@H]3c4cc(NC(=O)NC5CCCC5)ccc4O[C@@H]3[C@@H](CO)O2)cc1 | inactive |
| C[C@@H]1CN([C@@H](C)CO)C(=O)c2cc(NC(=O)CCC(F)(F)F)ccc2O[C@@H](C)CCCCO[C@@H]1CN(C)S(=O)(=O)c1ccc(Cl)cc1 | inactive |
| CC(C)(O)[C@@H]1CC[C@]2(CO)[C@@H](O)CC[C@](C)(O)[C@H]2[C@@H]1O[C@@H]1O[C@H](CO)[C@@H](O)[C@H](O)[C@H]1O | inactive |
| O=C(C[C@@H]1CC=CCCC(=O)OC[C@H](Cc2c[nH]c3ccccc23)NC1=O)N[C@H](CO)Cc1ccccc1 | inactive |
| Cn1cnc(S(=O)(=O)N2CC[C@@H](O)[C@@H]2Cc2cnn(C)c2)c1 | inactive |
| COc1ccc(NC(=O)Nc2ccc3c(c2)C(=O)N([C@@H](C)CO)C[C@H](C)[C@@H](CN(C)C(=O)Nc2cccc4ccccc24)O3)cc1 | inactive |
| Cc1cc(O[C@@H](CCC(F)(F)F)c2ccc(C(=O)NCCC(=O)O)cc2)cc(C)c1-c1ccc(C(C)(C)C)cc1 | inactive |

| SMILES | cytotoxicity call |
| --- | --- |
| Cc1ccc(S(=O)(=O)Nc2ccc3c(c2)CC(=O)N([C@H](C)CO)C[C@@H](C)[C@H](CN(C)Cc2ccncc2)O3)cc1 | inactive |
| CC(C)c1c(O)ccc2c1CCC1C(C)(C)CCCC21C (stereo not drawn) | inactive |
| COc1ccc(NC(=O)Nc2cccc3c2O[C@@H](CN(C)Cc2ccc(-c4ccccc4)cc2)[C@H](C)CN([C@H](C)CO)C3=O)cc1 | active |
| CNC[C@@H]1Oc2cc(C#CC(C)(C)O)ccc2S(=O)(=O)N([C@@H](C)CO)C[C@H]1C | inactive |
| COc1ccc(NC(=O)Nc2ccc3c(c2)C(=O)N([C@H](C)CO)C[C@@H](C)[C@@H](CN(C)Cc2ccccc2)OCCCC[C@@H](C)O3)cc1 | inactive |
| COc1ccc(CN(C)C[C@H]2OCCCC[C@H](C)Oc3ccc(NC(=O)c4ccccc4)cc3C(=O)N([C@H](C)CO)C[C@H]2C)cc1 | inactive |
| NCCc1cc2nc(-c3ccncc3)ccn2n1 | inactive |
| C[C@@H]1CCCCO[C@@H](CN(C)S(=O)(=O)c2cccs2)[C@H](C)CN([C@H](C)CO)C(=O)c2cc(NC(=O)Nc3ccccc3)ccc2O1 | active |
| Nc1c2c(nc3ccccc13)CCCC2 | inactive |
| CCOC(=O)C[n+]1ccccc1C | inactive |
| C[C@@H]1CN([C@H](C)CO)C(=O)c2cccc(NS(=O)(=O)c3ccc(Cl)cc3)c2O[C@H]1CN(C)Cc1ccc(Cl)c(Cl)c1 | inactive |
| C[C@@H]1CN([C@H](C)CO)C(=O)c2cccc(NC(=O)c3ccc(-c4nccs4)cc3)c2O[C@@H]1CN(C)C(=O)Nc1cccc2ccccc12 | inactive |
| C[C@@H]1CCCCO[C@@H](CN(C)CC2CC2)[C@H](C)CN([C@H](C)CO)C(=O)c2cc(NC(=O)CCC(F)(F)F)ccc2O1 | inactive |
| C[C@H](CO)N1C[C@H](C)[C@H](CN(C)Cc2ccc(C(F)(F)F)cc2)Oc2ccc(NC(=O)Nc3ccccc3)cc2CC1=O | inactive |
| CC(C)[C@H]1C(=O)N[C@@H](CCCNC(=N)N)C(=O)NCC(=O)N[C@@H](CC(=O)O)C(=O)N[C@H](Cc2ccccc2)C(=O)N1C | active |
| COc1cccc(C#Cc2ccc3c(c2)O[C@@H](CN(C)C(=O)CN2CCOCC2)[C@H](C)CN([C@H](C)CO)S3(=O)=O)c1 | inactive |
| C[C@@H]1CN([C@@H](C)CO)C(=O)c2cc(NC(=O)Nc3ccc(C(F)(F)F)cc3)ccc2O[C@@H]1CN(C)Cc1ccc(Oc2ccccc2)cc1 | active |
| Cc1noc(C)c1NC(=O)N(C)C[C@H]1Oc2ccc(NC(=O)Nc3ccc(C(F)(F)F)cc3)cc2C(=O)N([C@@H](C)CO)C[C@H]1C | inactive |
| C[C@@H]1CN([C@@H](C)CO)C(=O)c2cc(C#Cc3cccc(F)c3)cnc2O[C@@H]1CN(C)Cc1ccccn1 | inactive |
| C[C@H](CO)N1C[C@H](C)[C@H](CN(C)CC2CCCCC2)OCCCC[C@H](C)Oc2ccc(NC(=O)Cc3ccccc3)cc2C1=O | inactive |
| C[C@@H]1CCCCO[C@H](CN(C)S(=O)(=O)c2ccc(F)cc2)[C@@H](C)CN([C@H](C)CO)C(=O)c2cc(NC(=O)Nc3ccc4c(c3)OCO4)ccc2O1 | active |
| C[C@H](CO)N1C[C@H](C)[C@H](CN(C)C(=O)CN(C)C)Oc2cc(C#Cc3ccc(F)cc3)ccc2S1(=O)=O | inactive |
| CC(C)CC#Cc1ccc2c(c1)O[C@@H](CN(C)C(=O)Cc1ccncc1)[C@@H](C)CN([C@@H](C)CO)S2(=O)=O | inactive |
| C[C@H](CO)N1C[C@H](C)[C@@H](CN(C)S(=O)(=O)c2cn(C)cn2)Oc2ccc(NC(=O)CCC(F)(F)F)cc2C1=O | inactive |
| CO[C@H]1CN(C)C(=O)c2cc(NS(C)(=O)=O)ccc2OC[C@H](C)N(S(C)(=O)=O)C[C@@H]1C | inactive |

| SMILES | cytotoxicity call |
| --- | --- |
| C[C@H]1CCCCO[C@H](CN(C)C(=O)NC2CCCCC2)[C@@H](C)CN([C@@H](C)CO)C(=O)c2cc(NC(=O)C3CCCCC3)ccc2O1 | inactive |
| COc1ccc2c3c(n(c2c1)C)[C@H](CO)N(C[C@]13CCN(CC1)Cc1cccc(c1)F)C(=O)Nc1ccc(cc1)F | active |
| CON=C(C(=O)NC1C(=O)N2C(C(=O)O)=C(C[N+]3(C)CCCC3)CSC12)c1csc(N)n1.[Cl-] (stereo not drawn) | inactive |
| C[C@H](CO)N1C[C@H](C)[C@@H](CN(C)S(=O)(=O)c2ccc(F)cc2)Oc2ccc(NC(=O)Nc3ccc(C(F)(F)F)cc3)cc2C1=O | inactive |
| C[C@H](CO)N1C[C@H](C)[C@H](CN(C)Cc2ccc(Oc3ccccc3)cc2)Oc2ccc(NC(=O)CCCN(C)C)cc2CC1=O | inactive |
| C[C@@H]1CN([C@@H](C)CO)S(=O)(=O)c2ccc(C#Cc3ccncc3)cc2O[C@H]1CN(C)C(=O)C1CCC1 | active |
| C[C@@H]1CN([C@H](C)CO)C(=O)c2cc(NC(=O)Nc3ccccc3)ccc2O[C@@H](C)CCCCO[C@H]1CN(C)S(=O)(=O)c1ccc(Cl)cc1 | active |
| C[C@H](CO)N1C[C@H](C)[C@@H](CN(C)S(=O)(=O)c2cn(C)cn2)Oc2c(NC(=O)Nc3ccc(F)cc3)cccc2C1=O | inactive |
| C[C@@H]1CN([C@H](C)CO)C(=O)c2cccc(NS(=O)(=O)c3ccc(F)cc3)c2O[C@H]1CN(C)Cc1ccc(-c2ccccc2)cc1 | active |
| COc1ccc(S(=O)(=O)N(C)C[C@H]2Oc3ccc(NS(=O)(=O)c4c(C)noc4C)cc3C(=O)N([C@H](C)CO)C[C@@H]2C)cc1 | inactive |
| CC[C@H](C(=O)N1CCCC[C@H]1C(=O)O[C@H](CCc1ccc(OC)c(OC)c1)c1cccc(OCC(=O)NCCNC(=O)COc2cccc([C@@H](CCc3ccc(OC)c(OC)c3)OC(=O)[C@@H]3CCCCN3C(=O)[C@@H](CC)c3cc(OC)c(OC)c(OC)c3)c2)c1)c1cc(OC)c(OC)c(OC)c1 | inactive |
| Cc1cc(C(=O)Nc2cccc3c2O[C@@H](CN(C)C(=O)Nc2ccc4c(c2)OCO4)[C@@H](C)CN([C@@H](C)CO)C3=O)n(C)n1 | active |
| C[C@@H]1CN([C@H](C)CO)C(=O)c2cc(NC(=O)CCC(F)(F)F)ccc2O[C@@H](C)CCCCO[C@H]1CN(C)C(=O)Nc1cccc2ccccc12 | active |
| COc1ccc(S(=O)(=O)Nc2cccc3c2O[C@H](CN(C)S(=O)(=O)c2ccc(C)cc2)[C@H](C)CN([C@@H](C)CO)C3=O)cc1 | inactive |
| C[C@@H]1CN([C@@H](C)CO)C(=O)c2cc(NC(=O)Nc3ccc(C(F)(F)F)cc3)ccc2O[C@H]1CN(C)Cc1ccc2c(c1)OCO2 | active |
| C[C@H]1CN([C@@H](C)CO)C(=O)Cc2cc(NC(=O)Cc3ccccc3)ccc2O[C@H]1CN(C)Cc1ccc(-c2ccccc2)cc1 | active |
| C[C@@H]1CN([C@@H](C)CO)C(=O)c2cc(NC(=O)NC3CCCCC3)ccc2O[C@@H](C)CCCCO[C@H]1CN(C)Cc1ccncc1 | inactive |
| COc1ccccc1CN(C)C[C@H]1OCc2ccccc2-c2c(n(C)c3ccccc23)C(=O)N([C@@H](C)CO)C[C@@H]1C | inactive |
| COc1ccc(CN(C)C[C@H]2OCCCC[C@@H](C)Oc3ccc(NS(=O)(=O)c4ccc(OC)cc4)cc3C(=O)N([C@H](C)CO)C[C@@H]2C)cc1 | inactive |
| C[C@@H]1CN([C@@H](C)CO)C(=O)c2ccccc2-c2ccccc2CO[C@@H]1CN(C)C(=O)Nc1cccc(Cl)c1Cl | inactive |
| COc1ccc(S(=O)(=O)N(C)C[C@H]2Oc3ccc(NS(=O)(=O)c4ccc(F)cc4)cc3CC(=O)N([C@@H](C)CO)C[C@H]2C)cc1 | inactive |
| Cc1noc(C)c1S(=O)(=O)N(C)C[C@@H]1Oc2ccc(NS(=O)(=O)c3cccs3)cc2CC(=O)N([C@H](C)CO)C[C@@H]1C | inactive |
| CCOc1ccc([C@@H](C)N)cc1OCC | inactive |
